# According to PubChem BioAssay:
# Activity calls are given as the source filed them. Unless noted, no rule for the calls is given here.
# Experiments:
# [1] = resazurin metabolic signal in HepG2 cells – cell-based, resazurin fluorescence, 24 h, PK04 Diversity Set, profiling panel (AID 1172); settings: HepG2 viability, higher = more signal
# [2] = budding yeast growth changes without added modifier – OD600, strain BY4716, 24 h, basal condition, primary screen (AID 1173); settings: S. cerevisiae BY4716 growth, OD600, 24 h; higher = more signal, called active from +8 up or from −8 down
# [3] = viability profiling in MM1S myeloma cells – cell-based, resazurin fluorescence, basal, 24 h, PK04 Diversity Set, profiling panel (AID 1174); settings: higher = more signal, called active from +8 up or from −8 down;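 also: MM1S multiple myeloma cell line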
# [4] = target: Dihydroorotate dehydrogenase (quinone), mitochondrial (Plasmodium falciparum (isolate 3D7)) (UniProt Q08210); assay: inhibition of P. falciparum DHODH – biochemical, C-terminal His tag, absorbance 600 nm, primary screen (AID 1175); settings: PfDHODH enzyme, DCIP absorbance 600 nm; higher = more signal, called active from +8 up or from −8 down;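 also: recombinant parasite enzyme with a five histidine tag at its C terminus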
# Sequence of Dihydroorotate dehydrogenase (quinone), mitochondrial (Plasmodium falciparum (isolate 3D7)) (Q08210 whole entry, looked up): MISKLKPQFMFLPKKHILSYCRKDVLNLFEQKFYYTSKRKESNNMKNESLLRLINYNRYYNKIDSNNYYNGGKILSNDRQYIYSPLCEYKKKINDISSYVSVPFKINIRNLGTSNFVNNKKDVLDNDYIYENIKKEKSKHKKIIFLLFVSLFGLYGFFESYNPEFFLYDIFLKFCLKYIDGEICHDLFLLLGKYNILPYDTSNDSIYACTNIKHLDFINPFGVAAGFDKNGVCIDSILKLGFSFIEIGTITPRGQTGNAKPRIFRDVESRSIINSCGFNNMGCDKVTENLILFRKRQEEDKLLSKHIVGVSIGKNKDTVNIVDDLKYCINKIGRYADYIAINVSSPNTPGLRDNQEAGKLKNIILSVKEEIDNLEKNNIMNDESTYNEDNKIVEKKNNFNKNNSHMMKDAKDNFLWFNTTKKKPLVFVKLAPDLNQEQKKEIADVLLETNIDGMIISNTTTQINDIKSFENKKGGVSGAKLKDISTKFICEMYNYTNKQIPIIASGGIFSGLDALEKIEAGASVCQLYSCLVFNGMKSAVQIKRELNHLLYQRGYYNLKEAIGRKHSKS
# [5] = inhibition of PAO1 biofilm formation – strain PAO1, LB-PBS medium, absorbance 600 nm, primary screen (AID 1176); settings: P. aeruginosa PAO1 growth/biofilm, A600, 12 h; higher = more signal
# [6] = growth modulation of vineyard yeast isolate – strain RM11-1a, OD600, basal, 24 h, primary screen (AID 1177);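 also: cultures grown under basal conditions with no added stressor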; settings: S. cerevisiae RM11-1a growth, OD600, 24 h; higher = more signal, called active from +8 up or from −8 down
# [7] = growth of efflux-deficient E. coli DRC39 – strain DRC39, OD650, 24 h, E. coli filamentation inducers, primary screen (AID 1178);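 also: growth measured as culture turbidity by optical density at 650 nm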; settings: E. coli DRC39 acrAB, higher = more signal, called active from +8 up or from −8 down
# [8] = growth of efflux-deficient E. coli DRC39 – strain DRC39, OD650, 48 h, E. coli filamentation inducers, primary screen (AID 1179);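 also: screen aims at cell division blockers that make cells filament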; settings: E. coli DRC39 delta-acrAB growth, higher = more signal, called active from +8 up or from −8 down
# [9] = viability profiling in RPMI8226 myeloma cells – cell-based, resazurin fluorescence, basal, 24 h, PK04 Diversity Set, profiling panel (AID 1180); settings: higher = more signal;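 also: RPMI8826 multiple myeloma cell line at 5000 cells per well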
# [10] = target: E3 ubiquitin-protein ligase XIAP (Homo sapiens) (UniProt P98170); assay: small molecules binding XIAP protein – biophysical, small-molecule microarray, fluorescence 635 nm, primary screen (AID 1181); settings: higher = more signal;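 also: score merges 667 nm emission and signal to noise over triplicate slides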
# Sequence of E3 ubiquitin-protein ligase XIAP (Homo sapiens) (P98170 whole entry, looked up, the tested form may be a part): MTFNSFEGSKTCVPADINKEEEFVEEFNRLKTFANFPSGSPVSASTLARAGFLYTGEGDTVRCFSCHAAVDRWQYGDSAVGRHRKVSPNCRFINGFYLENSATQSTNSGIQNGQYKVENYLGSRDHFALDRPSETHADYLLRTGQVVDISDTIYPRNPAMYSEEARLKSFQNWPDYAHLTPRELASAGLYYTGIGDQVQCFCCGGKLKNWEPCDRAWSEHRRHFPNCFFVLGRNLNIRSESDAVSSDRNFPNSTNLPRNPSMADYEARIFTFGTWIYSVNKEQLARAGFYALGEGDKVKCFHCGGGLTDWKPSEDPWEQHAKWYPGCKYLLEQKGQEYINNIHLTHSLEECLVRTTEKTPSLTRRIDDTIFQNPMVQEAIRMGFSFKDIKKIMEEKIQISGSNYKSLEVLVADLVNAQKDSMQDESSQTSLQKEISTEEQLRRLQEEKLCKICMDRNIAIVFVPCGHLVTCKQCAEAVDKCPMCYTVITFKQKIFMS
# [11] = system: XIP peptide (Xip251-270) binding; assay: XIP fragment 251-270 binding compounds – biochemical, small-molecule microarray, fluorescence 635/667 nm, 0.1 µg/mL protein, primary screen (AID 1182); settings: fluorescent protein binding, 635 nm, higher = more signal, called active from +8 up or from −8 down
# XIP peptide (Xip251-270) = assay: compounds binding XIP fragment 251-270 – biochemical, small-molecule microarray, fluorescence 635/667 nm, 0.5 µg/mL protein, primary screen (AID 1183); settings: fluorescence 635 nm, higher = more signal
# [12] = blood-stage malaria parasite viability loss – strain 3D7, DAPI fluorescence, 100 nL, primary screen (AID 1184);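 also: parasites grown inside human red blood cells in medium with human serum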; settings: P. falciparum 3D7 growth, 3 d, higher = more signal
# [13] = target: Homeobox protein Hox-A13 (Mus musculus) (UniProt Q62424); assay: disruptors of Hoxa13 oligonucleotide interaction – biochemical, fluorescence polarization, labeled oligonucleotide, primary screen (AID 1185); settings: Hoxa13:DNA binding, 15 min, higher = more signal, called active from +8 up or from −8 down
# Sequence of Homeobox protein Hox-A13 (Mus musculus) (Q62424 whole entry, looked up): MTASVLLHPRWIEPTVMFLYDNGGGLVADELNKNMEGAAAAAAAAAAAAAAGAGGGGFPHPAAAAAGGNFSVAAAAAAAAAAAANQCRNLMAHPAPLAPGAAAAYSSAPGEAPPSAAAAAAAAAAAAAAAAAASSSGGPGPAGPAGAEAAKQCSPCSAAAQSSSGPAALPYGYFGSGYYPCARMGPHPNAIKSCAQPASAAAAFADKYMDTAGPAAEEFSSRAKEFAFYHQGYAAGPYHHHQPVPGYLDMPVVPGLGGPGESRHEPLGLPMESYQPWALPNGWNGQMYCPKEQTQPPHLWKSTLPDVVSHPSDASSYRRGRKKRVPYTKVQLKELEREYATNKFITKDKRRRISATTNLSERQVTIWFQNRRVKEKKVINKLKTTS
Compound,z-score [1],z-score [2],z-score [3],composite z-score [4],z-score [5],z-score [6],z-score [7],z-score [8],z-score [9],composite z-score [10],composite z-score [11],composite z-score (XIP peptide (Xip251-270)),z-score [12],z-score [13]
CC(CCN1CCCCc2nc(C)c(C)cc21)=NO[C@H](C)c1cn([C@H](CO)Cc2ccccc2)nn1,-0.605,-0.241 (inactive),0.0783 (inactive),0.301 (inactive),-0.503 (inactive),-0.134 (inactive),-0.894 (inactive),-0.488 (inactive),0.594,0.0595,-0.28 (inactive),0.542,-1.56,-5.13 (inactive)
CCOC(=O)[C@H](Cc1ccccc1)NC(=O)CCC1CC(OC(=O)NCc2cccc3ccccc23)CC2(CCCC(COC(=O)NCc3ccccc3)O2)O1 (stereo partly drawn),0.466,-2.55 (inactive),1.12 (inactive),-2.79 (inactive),0.709 (inactive),-2.62 (inactive),-0.964 (inactive),-1.23 (inactive),1.03,0.171,0.278 (inactive),0.355,-1.41,-1.5 (inactive)
O=C1C[C@@H](O)[C@@H](O)[C@@H]2[C@@H]3C(=O)N(C[C@@H]4CCCO4)C(=O)[C@@H]3CC[C@H]12,-0.57,-0.189 (inactive),-0.0898 (inactive),0.602 (inactive),-0.744 (inactive),0.739 (inactive),0.343 (inactive),0.17 (inactive),-0.449,-0.28,0.195 (inactive),0.156,0.116,0.195 (inactive)
C[n+]1ccc(-c2ccc(CO)cc2)cc1,-0.557,0.11 (inactive),-0.404 (inactive),-10 (active),-0.407 (inactive),-0.142 (inactive),0.207 (inactive),-0.0742 (inactive),-0.674,0.433,0.725 (inactive),-0.227,1.09,-2.76 (inactive)
CON=C[C@@H](C)[C@H](OCc1ccccc1)C(C)C,-0.304,-0.639 (inactive),0.548 (inactive),-2.72 (inactive),0.298 (inactive),-0.919 (inactive),-1.29 (inactive),-2.73 (inactive),-0.32,-0.409,-0.372 (inactive),-0.647,-1.11,3.84 (inactive)
C=CC[C@@H]1C=C[C@H](ON=C(C)CCC(=O)OC[C@H]2O[C@H](c3ccccc3)C=C[C@@H]2Oc2ccc(OC)cc2)[C@@H](CO)O1,0.0276,0.31 (inactive),-0.517 (inactive),-0.582 (inactive),0.347 (inactive),-0.0293 (inactive),0.741 (inactive),1.15 (inactive),-0.212,-0.0272,0.0195 (inactive),0.595,0.298,-5.41 (inactive)
O=C1OCCC=C1C(O)CCc1ccccc1 (stereo not drawn),0.0362,-0.567 (inactive),-0.649 (inactive),-0.0757 (inactive),-0.564 (inactive),-0.415 (inactive),0.258 (inactive),0.137 (inactive),-0.573,-0.202,0.321 (inactive),0.716,-0.542,-0.295 (inactive)
CCOC(=O)NN=C1C[C@@H](O)[C@@H](O)[C@@H]2[C@@H]3C(=O)N(C(C)(C)C)C(=O)[C@@H]3CC[C@H]12,-1.46,-0.962 (inactive),-0.4 (inactive),-0.397 (inactive),0.434 (inactive),0.179 (inactive),0.408 (inactive),0.72 (inactive),-0.226,-0.246,-0.188 (inactive),0.29,0.202,0.772 (inactive)
COc1ccc(O[C@@H]2[C@H](O)CO[C@@H]2C=Cc2ccccc2)cc1,-0.489,-2.44 (inactive),0.995 (inactive),-3.01 (inactive),0.815 (inactive),-0.614 (inactive),-1.16 (inactive),-1.93 (inactive),0.54,0.0975,0.196 (inactive),0.592,-0.971,-0.162 (inactive)
COc1ccc(O[C@H]2C=C[C@@H](c3ccccc3)O[C@@H]2COC(=O)CCC(C)=NOC(C)CN2CCCc3nc(C)c(C)cc32)cc1 (stereo partly drawn),1.21,-0.729 (inactive),-0.317 (inactive),-0.154 (inactive),-0.336 (inactive),1.37 (inactive),1.09 (inactive),0.129 (inactive),0.757,-0.127,0.53 (inactive),0.552,-1.95,-5.13 (inactive)
CC(C)(C)N1C(=O)[C@H]2[C@H]3[C@H](O)[C@H](O)CC(=NOCc4ccccc4)[C@H]3CC[C@H]2C1=O,-0.211,-0.565 (inactive),0.0488 (inactive),-0.192 (inactive),-0.237 (inactive),-0.786 (inactive),0.184 (inactive),0.332 (inactive),0.237,-0.102,0.082 (inactive),-0.112,0.195,-4.16 (inactive)
CON=C1[C@H]2CCn3c(=O)n(-c4ccccc4)c(=O)n3[C@H]2[C@H](O)[C@@H]2O[C@H]12,0.348,-1.45 (inactive),0.333 (inactive),-0.984 (inactive),0.335 (inactive),-2.21 (inactive),0.0966 (inactive),-1.03 (inactive),0.116,0.0159,-0.0682 (inactive),0.491,-0.573,-0.465 (inactive)
COc1cccc([C@H]2Oc3ccc(OC)cc3C(=NO[C@@H]3O[C@H](COC(C)=O)[C@@H](OC(C)=O)[C@H](OC(C)=O)[C@H]3OC(C)=O)[C@@H]2O)c1,-0.34,0.387 (inactive),-0.726 (inactive),-0.582 (inactive),0.347 (inactive),-1.02 (inactive),0.416 (inactive),-0.716 (inactive),-0.158,0.02,-0.481 (inactive),-0.172,0.956,-5.19 (inactive)
O=C1C2=CC[C@H]3C(=O)N(c4cccc(Oc5ccccc5)c4)C(=O)[C@H]3[C@H]2[C@H](O)[C@@H]2O[C@H]12,-1.02,-1.72 (inactive),-6.54 (inactive),-1.2 (inactive),-0.261 (inactive),-0.0295 (inactive),-0.392 (inactive),-0.281 (inactive),-3.76,0.0506,-0.0743 (inactive),0.182,0.86,-2.99 (inactive)
C[C@H]1CC[C@H]2C(=O)O[C@H](COc3ccc(C(C)(C)C)cc3)CN2[C@@H]1c1ccc(Br)cc1,-0.158,-0.407 (inactive),0.422 (inactive),0.159 (inactive),-0.409 (inactive),-0.0809 (inactive),-1.42 (inactive),-1.37 (inactive),0.432,-0.19,1.71 (inactive),0.567,-0.398,1.13 (inactive)
C[C@H]1COC(=O)[C@@H]2CCCN2C(=O)[C@@H](C)COC(=O)[C@H](Cc2ccccc2)NC1=O,0.409,0.0852 (inactive),-0.208 (inactive),-0.926 (inactive),-0.348 (inactive),-0.231 (inactive),0.0861 (inactive),0.503 (inactive),0.586,1.05,-0.102 (inactive),0.435,-0.735,0.163 (inactive)
CON=CC[C@@H]1C=C[C@H](OC(C)=O)[C@@H](COC(C)=O)O1,-0.144,-0.0768 (inactive),0.0181 (inactive),-1.1 (inactive),-0.0903 (inactive),0.964 (inactive),0.736 (inactive),-1.17 (inactive),-0.143,0.502,0.726 (inactive),0.763,1.2,0.463 (inactive)
CC(C)=CCCC(C)=CCON=C1C[C@@H](O)[C@@H](O)[C@@H]2[C@@H]3C(=O)N(Cc4ccccc4)C(=O)[C@@H]3CC[C@H]12,1.17,-2.99 (inactive),1.14 (inactive),-0.88 (inactive),0.507 (inactive),-1.28 (inactive),-0.366 (inactive),0.167 (inactive),0.369,-0.177,-0.0515 (inactive),0.419,-0.869,-4.91 (inactive)
O=C1[C@H]2[C@H]3[C@H](O)[C@H](O)CC(=NOC[C@@H](O)COCc4ccco4)[C@H]3CC[C@H]2C(=O)N1C[C@@H]1CCCO1,0.639,0.0107 (inactive),-0.324 (inactive),-0.199 (inactive),0.07 (inactive),-0.0915 (inactive),-0.481 (inactive),-0.467 (inactive),0.15,-0.217,-0.149 (inactive),0.605,0.523,-0.514 (inactive)
COC(=O)[C@@H]1CC[C@H](C)[C@@H](c2ccc(C)cc2)N1C(=O)c1ccc(C=NOC[C@@H](C)[C@H](OCc2ccccc2)C(C)C)cc1,-0.625,-2.56 (inactive),-0.795 (inactive),-0.869 (inactive),-1.16 (inactive),-2.18 (inactive),0.413 (inactive),-1.07 (inactive),-0.987,-0.135,0.0611 (inactive),0.489,-1.87,-4.87 (inactive)
COc1cccc([C@@H]2Oc3ccc(OC)cc3C(=O)[C@H]2O)c1,0.115,-8.27 (active),0.0409 (inactive),-2.73 (inactive),-0.364 (inactive),-0.55 (inactive),-1.47 (inactive),-2.37 (inactive),0.329,-0.0773,0.565 (inactive),0.65,-1.09,-0.169 (inactive)
CCOC(=O)[C@H](CC(C)C)NC(=O)CCC1CC(OC(=O)NCCc2ccc(F)cc2)CC2(CCCC(COC(=O)NCCc3ccccc3OC)O2)O1 (stereo partly drawn),-0.285,-0.376 (inactive),0.311 (inactive),-0.991 (inactive),0.45 (inactive),0.354 (inactive),0.61 (inactive),0.376 (inactive),0.441,-0.0565,0.742 (inactive),0.578,-1.89,-2.36 (inactive)
